Hits are enriched below; roughly 3.2% of the tested compounds scored in any of these assays.
Mcl1-Bid inh: disrupts binding of human Mcl-1 to Bid peptide. Q07820. TR-FRET Mcl-1/Bid-Dy647 peptide binding, 1536-well. inhibition, % at 21.7 µM. 0.97% of 220,000 active;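 active = compounds that cut the binding signal by more than half at the single screening dose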;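 note: His-tagged Mcl-1 with europium anti-His antibody binding Bid BH3 peptide; 0% = Mcl-1 plus peptide wells and 100% = peptide-only wells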
Target sequence (Q07820 whole entry, looked up): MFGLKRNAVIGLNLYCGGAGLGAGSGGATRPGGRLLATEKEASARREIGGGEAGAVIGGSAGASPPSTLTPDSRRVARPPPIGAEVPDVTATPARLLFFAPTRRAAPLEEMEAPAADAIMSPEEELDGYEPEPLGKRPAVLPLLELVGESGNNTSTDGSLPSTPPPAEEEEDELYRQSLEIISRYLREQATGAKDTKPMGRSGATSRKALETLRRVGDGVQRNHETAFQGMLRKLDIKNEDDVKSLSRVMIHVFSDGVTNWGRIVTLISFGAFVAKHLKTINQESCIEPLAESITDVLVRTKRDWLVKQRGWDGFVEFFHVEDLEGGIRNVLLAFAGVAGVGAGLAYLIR
14-3-3 Bad PPI: disrupts binding of bovine 14-3-3 zeta to phospho-Bad peptide; TR-FRET 14-3-3zeta/Dy647-pBad peptide displacement, 1 h; inhibition, % at 21.7 µM; 0.71% of 220,000 active;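 active = inhibition above about 70%, limit read from the data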;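 note: 0% = full 14-3-3 plus peptide FRET controls and 100% = background without 14-3-3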
Target sequence (P63103 whole entry, looked up): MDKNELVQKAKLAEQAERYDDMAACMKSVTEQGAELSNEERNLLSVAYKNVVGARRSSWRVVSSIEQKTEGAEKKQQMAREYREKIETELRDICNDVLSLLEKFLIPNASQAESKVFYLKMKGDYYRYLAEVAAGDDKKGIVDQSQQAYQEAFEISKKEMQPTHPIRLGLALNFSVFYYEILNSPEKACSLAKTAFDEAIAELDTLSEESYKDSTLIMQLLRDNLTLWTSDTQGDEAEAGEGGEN
NCF1 inh: inhibitors of human p47phox binding. p47phox/p22phox peptide binding, fluorescence polarization, 2 h. 0.53% of 220,000 active. inhibition, % at 24.7 µM. P14598;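 active = inhibition above about 30%, limit read from the data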;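 note: 0% = p47phox with labelled peptide and 100% = labelled peptide alone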
Mcl-1 Bim block: disrupts Bim peptide binding to human Mcl-1. Q07820. Bead-based flow cytometry, Bim peptide-Mcl-1 binding. inhibition, % at 10 µM. 0.1% of 190,000 active. AID 1009; in the data active = inhibition above about 40%;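 note: 0% = no compound tracer wells and 100% = peptide blocker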
Mcl1-Noxa inh: disrupts binding of human Mcl-1 to Noxa peptide | AID 1022 | Q07820 | 1.5% of 220,000 active | TR-FRET Mcl-1/Noxa peptide binding, 2 h | inhibition, % at 21.7 µM;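 active = compounds that cut the protein-peptide binding signal by more than 50% relative to plate controls in a single-dose test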;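 note: His-tagged Mcl-1 with rhodamine Noxa BH3 peptide and terbium anti-His antibody; 0% = Mcl-1 plus Noxa peptide wells and 100% = peptide-only wells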
* hit, by the source's call; nt = no result shown; + = active, no number; [ ] = another dose, or the depositor's remark.

SMILES	Mcl1-Bid inh	14-3-3 Bad PPI	NCF1 inh	Mcl-1 Bim block	Mcl1-Noxa inh
COc1ccc([N+](=O)[O-])cc1NS(=O)(=O)c1ccc(Cl)c(C(=O)Nc2sc3c(c2C#N)CCCCC3)c1	1.3	-0.9	-14.1	0.0	34.5
CCc1nn(C(C)C(=O)NCCc2ccc(OC)c(OC)c2)c(=O)c2cc3occc3n12 (centres undefined)	-33.2	89.4*	-14.3	1.0	12.1
COc1ccc(C(=O)N2C(=S)NC(=O)/C2=C\c2ccc(C)cc2)cc1	6.0	83.9*[fluorescence artefact?]	-135.9	-2.0	46.7
CCOc1cc(CNc2ccc(O)cc2)cc(Br)c1OCc1ccccc1F	-15.5	-4.2	6.7	-2.0	-2.9
Cc1ccc([N+](=O)[O-])cc1NC(=O)c1ccoc1C	-42.8	-5.4	1.2	-2.0	7.7
COc1ccc2[nH]c(=O)c(CNC3CCCCC3)cc2c1	70.3*	16.4	-12.0	-2.0	3.6
N#C/C(C(N)=O)=C1/SC=C(c2ccccc2)N1c1ccccc1	-73.7	0.6	-1.8	nt	2.9
O=C(c1ccc([N+](=O)[O-])cc1)N1CCCC1	-5.0	1.3	-0.1	nt	4.6
Cc1nnc(Sc2cc(NCCCO)c([N+](=O)[O-])c3nonc23)s1	-79.3	-3.7	6.6	-3.0	78.8*
O=C1CCCN1CC(CN1CCOCC1)Sc1nnnn1-c1ccccc1 (centres undefined)	14.6	78.8*	-5.5	2.0	17.2
CCCC1(C(=O)OCC)NC(c2cc(OC)c(OC)c(OC)c2)C2C(=O)N(CC)C(=O)C21 (centres undefined)	-19.4	-7.5	-10.6	81.0*	7.8
COc1ccccc1NS(=O)(=O)c1cc(C(=O)N2CC(C)CC(C)C2)ccc1C (centres undefined)	-5.0	-1.6	-3.8	0.0	-0.6
CCc1ccc(N2CCN(C(=O)N3CCOCC3)CC2)cc1	-18.7	-3.3	-7.8	0.0	1.8
CCN(c1ccccc1)S(=O)(=O)c1ccc(Cl)c(NC(=O)CN(C)C2CCN(C)CC2)c1	36.7	90.3*	6.5	nt	38.1
CN1CCC(N(C)CC(=O)Nc2ccc3c(c2)OC(F)(F)O3)CC1	59.8*	44.8	3.3	nt	28.8
CSCCC(NS(=O)(=O)/C=C/c1ccccc1)C(=O)NCCc1ccc(S(N)(=O)=O)cc1 (centres undefined)	-19.0	-4.8	-14.4	nt	4.8
Cc1cc(C)cc(-n2c(C)cc(/C=N\NC(=O)COc3cccc4cccnc34)c2C)c1	-10.9	-8.8	-29.9	-4.0	22.6
O=C(OCC(=O)N1CCCC1)c1ccc(NS(=O)(=O)c2cccs2)cc1O	18.0	3.6	-0.6	0.0	21.0
O=C(Cc1cccs1)NCc1cccs1	-22.2	3.7	5.2	-6.0	5.3
C=CCSc1nnc(-c2ccncc2)n1-c1ccc(OCC)cc1	-14.3	7.8	+	0.0	-3.8
Cc1cccc(NC2=NCC(=O)N2Cc2ccccc2)c1	14.0	29.9	-3.5	-4.0	35.4
Cc1ccc(C)c(NC(=S)NCC(c2ccccc2)N(C)C)c1 (centres undefined)	-16.7	-8.4	-3.0	2.0	-1.1
O=C(O)c1ccc(N2C(=O)/C(=C/c3ccc(-c4ccc([N+](=O)[O-])cc4)o3)C=C2c2ccccc2)cc1	99.4*	93.7*	-38.9	3.0	107.9*
Cc1cccc(C)c1OCCOC(=O)c1n[nH]c2ccccc12	-2.4	89.0*	-6.4	-1.0	-7.8
CCOC(=O)c1nnc(-c2ccc(C)cc2)nc1Sc1ccc(Cl)cc1	54.9*	1.4	-3.5	1.0	-9.4
SMILES	Mcl1-Bid inh	14-3-3 Bad PPI	NCF1 inh	Mcl-1 Bim block	Mcl1-Noxa inh
O=C(NCc1ccccn1)C(=O)C1C(=O)Nc2ccccc21 (centres undefined)	-58.9	-0.2	38.6*	-1.0	4.3
O=C(NCCCN1CCCC1=O)c1ccc(Cl)c(Cl)c1	-9.1	-9.2	-8.1	0.0	9.5
Cc1ccc(OCC(=O)NCc2ccco2)c([N+](=O)[O-])n1	79.6*	-6.1	-13.5	-3.0	7.9
CCn1c(CN2CCN(Cc3ccc(C)cc3)C(CCO)C2)nc2ccccc21 (centres undefined)	-61.0	-9.2	-7.0	0.0	10.3
O=C(Nc1cccc(C(F)(F)F)c1)c1cccnc1N1CCN(c2ccccc2)CC1	28.7	87.5*[fluorescence artefact?]	-1.1	0.0	38.2
COc1ccccc1CCNC(=O)Cc1cccs1	15.0	-0.2	1.8	nt	21.9
Cc1ccc2c(c1)c(C)c(C)n2CC(O)Cn1nc(C)c(Br)c1C (centres undefined)	-17.1	-2.5	-47.6	58.0*	14.3
Nc1ccc(O)c2c1C(=O)c1ccccc1C2=O	-103.9	55.3	54.2*	4.0	102.8*
CCOc1ccc(C(=O)OCn2nnc3ccccc3c2=O)cc1OC	-35.2	-1.6	-10.2	-10.0	-11.4
CN1C(=O)/C(=C/c2ccc(-c3ccccc3[N+](=O)[O-])o2)SC1=Nc1ccc(Cl)c(C(=O)O)c1	34.4	4.2	-12.0	47.0*	108.2*
CCNC(=S)Nc1ccc(Cl)c(C(F)(F)F)c1	-75.0	-16.1	-5.3	-2.0	20.1
O=C1C(=Cc2cccn2-c2ccc(O)cc2)C(=O)c2ccccc21	69.5*	83.9*[fluorescence artefact?]	26.6	1.0	1.3
O=C1CCNc2cc3ccccc3cc21	-88.0	-22.5	-11.0	4.0	59.5*
CCOC(=O)C1=C(C)N=c2s/c(=C3\C(=O)Nc4ccccc43)c(=O)n2C1c1ccc2c(c1)OCO2 (centres undefined)	-29.3	5.3	-14.7	0.0	11.9
CCN=c1scc(C)n1/N=C/c1cc(Br)c(O)c(Br)c1	-3.6	7.6	-18.5	-1.0	72.7*
Fc1ccc(NC(=S)N2CCCN(c3ccc(C(F)(F)F)cn3)CC2)c(F)c1	-37.7	-17.7	1.7	nt	18.2
CCOC(=O)/C=c1\s/c(=C\c2sccc2C)c(=O)n1CC(=O)NCc1ccc(C)cc1	-13.5	-1.6	-47.5	-2.0	-9.6
CSc1nc(SCC(=O)NCc2ccco2)c2c3c(sc2n1)CN(C)CC3	33.8	-9.2	-17.0	2.0	83.7*
Clc1ccc(OCCCCN2CCc3ccccc3C2)cc1	-8.0	3.2	-13.3	-2.0	11.2
O=Cc1ccc(OCC(=O)Nc2ccccc2C(F)(F)F)cc1	-22.6	0.5	-4.3	1.0	2.5
N=C1/C(=C\c2coc3ccccc3c2=O)C(=O)N=C2SC(c3ccncc3)=NN12	-159.4	35.2	-99.7	nt	61.1*
C=C(C)C(=O)Nc1cccc(C2=NOC3(C2)C[C@@H](C(N)=O)N(C(=O)c2ccc(Cl)cc2)C3)c1 (some centres undefined)	-98.0	31.1	-12.4	nt	75.1*
CCS(=O)(=O)C1=NN2C(=N)/C(=C\c3ccc(SCc4ccco4)o3)C(=O)N=C2S1	12.2	24.4	-33.7	5.0	79.7*
O=C(Cn1cnc2ccccc2c1=O)Nc1ccc(S(=O)(=O)N2CCOCC2)cc1	-16.6	-1.8	-4.8	-2.0	11.2
CCCCNC(=O)C1CC(c2ccccc2[N+](=O)[O-])=NO1 (centres undefined)	7.5	-1.1	-14.1	0.0	-4.4
SMILES	Mcl1-Bid inh	14-3-3 Bad PPI	NCF1 inh	Mcl-1 Bim block	Mcl1-Noxa inh
CCCC(=O)Nc1ccc(Cl)c(NC(=O)c2cccc(OC)c2)c1	-31.4	-11.0	-16.0	0.0	14.7
Fc1ccc(NC(=S)N/N=C/c2cccc(Br)c2)c(F)c1	97.2*	-10.5	-3.6	-2.0	-1.4
O=C(c1ccc(F)cc1)N1CCN(C2CC3CCC2C3)CC1 (centres undefined)	-17.4	4.6	-6.0	5.0	7.0
COc1ccccc1N1CCN(CC(=O)c2c[nH]c3ccccc23)CC1	-56.8	-8.1	3.7	nt	-14.5
Cc1[nH]n2c(=O)c3c(nc2c1-c1ccccc1)CCCC3	-10.4	6.7	-2.6	-3.0	19.3
O=C(N/N=C1\C(=O)c2cccc3cccc1c23)c1ccc(O)cc1	-24.1	3.0	-5.3	1.0	53.5*

Bioassay records (PubChem)
